Consider 25 molecules from PubChem BioAssay (NCATS).

Values joined by “and” are separate entries in the source; they are usually repeats but may differ in a detail not shown here. Equal entries are not always repeated. Results filed as inconclusive are left out. A call without a number means that no potency is given here. Active and inactive are the calls of the source. Calls follow the shape of the dose curve; as a rule, active = well fitted cell-killing curve with a large enough effect; inconclusive = small, poorly fitted or top-dose-only effect; inactive = flat fitted curve, though single readings scatter.
Potency is read from the fitted curve at half-maximal effect.

One test is described as follows: qHTS of pediatric cancer cell lines to identify multiple opportunities for drug repurposing: Primary screen for BT-12 cells (AID 1347101). Also: nearly all actives have a fitted effect of over 25% in size. The conditions noted are these: BT-12 viability, CellTiter-Glo luminescence, 48 h; series mostly up to 57.3 µM. In a few lines: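 Cells (500-1,000/well) rested 5 h, then received compounds for 48 h; metabolically active cells were measured by CellTiter-Glo luminescence. Final concentrations spanned up to 46 µM (MIPE, 11-point) or 0.59 nM-46 µM (NPC, 8-point) in primary screens, 11-point in follow-ups.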
(qHTS replaces the single test concentration by a dilution series.)
In the case of `CN(C)c1ccc(C(=C2C=CC(=[N+](C)C)C=C2)c2ccc(N(C)C)cc2)cc1`, the Potency is 1.38 µM (active) and 611 nM (active).
On to `Oc1c(Cl)cc(Cl)c2cccnc12`, for which the Potency is 27.6 µM (active) and 30.6 µM (active).
Same read-out and setting: under `O=S(=O)(c1cccc2cnccc12)N1CCCNCC1` stands “inactive”.
`CCOC(=O)[C@H](CCc1ccccc1)N[C@H]1CCc2ccccc2N(CC(=O)O)C1=O`: the Potency was 27.3 µM (active).
On to `COc1cc2c(Nc3ccc(Br)cc3F)ncnc2cc1OCC1CCN(C)CC1`, for which the Potency entry was “inactive”.
Regarding `C[C@@H](NCCCc1cccc(C(F)(F)F)c1)c1cccc2ccccc12`, the Potency entry is “inactive”.
For the molecule `CCOC(=O)c1ccc(C#Cc2ccc3c(c2)C(C)(C)CCS3)nc1`, the Potency entry is “inactive”.
Take `S=P(N1CC1)(N1CC1)N1CC1`: the Potency result was “inactive”.
For `COC(=O)Nc1nc2ccc(C(=O)c3ccccc3)cc2[nH]1`, the Potency was 347 nM (active) and 2.43 µM (active).
Regarding `Nc1nc(F)nc2c1ncn2[C@@H]1O[C@H](CO)[C@@H](O)[C@@H]1O`, the Potency was 1.53 µM (active).
Turning to `NC(=O)c1ccc2[nH]ccc2c1`, the Potency result is “inactive”.
Still for that read-out and setting: under `CN(Cc1cc(Br)cc(Br)c1N)C1CCCCC1` stands “inactive”.

The nature of the next test: qHTS of pediatric cancer cell lines to identify multiple opportunities for drug repurposing: Primary screen for Rh18 cells (AID 1347102). Also: nearly all actives have a fitted effect of over 65% in size. The conditions noted are these: Rh18 rhabdomyosarcoma viability, CellTiter-Glo luminescence, 48 h; series mostly up to 46 µM. In a few lines:
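Viability after 48 h compound treatment at 37C, 500-1,000 cells/well, read as ATP luminescence with CellTiter-Glo. Primary screens used 11-point (MIPE, 0.78 nM-46 µM) or 8-point (NPC, 0.59 nM-46 µM) final concentrations; follow-up screens used 11-point dilutions.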
As to `CC(=O)Oc1ccccc1C(=O)Nc1ncc([N+](=O)[O-])s1`, the Potency is 42.9 µM (active).
Consider `OCc1ccc(-c2nn(Cc3ccccc3)c3ccccc23)o1`, for which the Potency result is “inactive”.
In the case of `COc1cc2nc(N3CCCN(C)CC3)nc(NC3CCN(Cc4ccccc4)CC3)c2cc1OC`, the Potency was 9.35 µM (active).
For the molecule `O=C(O)c1ccc(-n2nc(-c3ccccc3O)nc2-c2ccccc2O)cc1`, the Potency result is “inactive”.
Same read-out and setting: under `CCC(=O)O[C@]1(C(=O)SCF)[C@H](C)C[C@H]2[C@@H]3C[C@H](F)C4=CC(=O)C=C[C@]4(C)[C@@]3(F)[C@@H](O)C[C@@]21C` stands “inactive”; under `NC(=O)c1cccnc1`, “inactive”; under `Cc1c(-c2ccc(O)cc2)n(Cc2ccc(OCCN3CCCCCC3)cc2)c2ccc(O)cc12`, “inactive”.
For `CCC(C)(C)c1ccc(CC(C)CN2C[C@@H](C)O[C@@H](C)C2)cc1` (stereo partly drawn), the Potency entry was “inactive”.
The same measure, in the same setting: in the case of `CCCCc1oc2ccc(NS(C)(=O)=O)cc2c1C(=O)c1ccc(OCCCN(CCCC)CCCC)cc1` it was 18.7 µM (active); in that of `CN(C)c1ccc(C(=C2C=CC(=[N+](C)C)C=C2)c2ccc(N(C)C)cc2)cc1`, 750 nM (active) and 332 nM (active); in that of `O=S(=O)(c1cccc2cnccc12)N1CCCNCC1`, “inactive”.
The same measure, in the same setting: in the case of `CNS(=O)(=O)CCc1ccc2[nH]cc(C3CCN(C)CC3)c2c1` it was “inactive”; in that of `C[C@@H](NCCCc1cccc(C(F)(F)F)c1)c1cccc2ccccc12`, “inactive”; in that of `CCOC(=O)c1ccc(C#Cc2ccc3c(c2)C(C)(C)CCS3)nc1`, “inactive”.
With `S=P(N1CC1)(N1CC1)N1CC1`, the Potency entry was “inactive”.
For the molecule `COC(=O)Nc1nc2ccc(C(=O)c3ccccc3)cc2[nH]1`, the Potency entry is “inactive”.
Turning to `NC(=O)c1ccc2[nH]ccc2c1`, the Potency entry is “inactive”.
As to `CC(C)(C)NC(=O)[C@H]1CC[C@H]2[C@@H]3CC[C@H]4NC(=O)C=C[C@]4(C)[C@H]3CC[C@]12C`, the Potency entry was “inactive”.
Take `CN(Cc1cc(Br)cc(Br)c1N)C1CCCCC1`: the Potency result is “inactive”.
As to `Cc1cccc(N(C)C(=S)Oc2ccc3ccccc3c2)c1`, the Potency entry is “inactive”.
The same measure, in the same setting: in the case of `CC(C)Cn1cnc2c(N)nc3ccccc3c21` it was “inactive”.
